Data reported in the supplement of paper PMC10849652.
Of roughly 8,800 targets only a part is listed; those with a hit were picked by preference. About 0.5% of all pairs of compound and target were hits.

How the values were obtained:
Test in all cases: log2 fold change, soluble protein after heating vs DMSO (PISA); higher = thermal stabilisation; K562 lysate, 10 uM; active = over 0.2 and 3.5 SD of the protein, either way, in both replicates (recomputed)
vemurafenib = compound: CCCS(=O)(=O)Nc1ccc(F)c(C(=O)c2c[nH]c3ncc(-c4ccc(Cl)cc4)cc23)c1F [vemurafenib]
Procedure, shortened: (§1)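 K562 pellets were dounce-homogenised in PBS pH 7.4 with 1 mM MgCl2, and the crude extract at 1 mg/mL protein was treated with 10 μM compound for 30 min. Aliquots were heated for 3 min across 48°C-58°C, pooled, and brought to 0.5% NP-40 at 4°C; soluble protein was the supernatant after 21,000xg for 90 min. Soluble protein was quantified by TMTpro 16plex LC-MS/MS with channel sums equalised, and reported as log2 fold change in thermal stability against DMSO controls, with values from duplicates.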

[1] = compound: CCCS(=O)(=O)Nc1ccc(F)c(C(=O)c2c[nH]c3ncc(Cl)cc23)c1F
Procedure, shortened: as §1

barasertib = compound: CCN(CCCOc1ccc2c(Nc3cc(CC(=O)Nc4cccc(F)c4)[nH]n3)ncnc2c1)CCOP(=O)(O)O [barasertib]
Procedure, shortened: as §1

[2] = compound: CC[C@@H]1C(=O)N(C)c2cnc(Nc3ccc(C(=O)NC4CCN(C)CC4)cc3OC)nc2N1C1CCCC1
Procedure, shortened: as §1

volasertib = compound: CC[C@@H]1C(=O)N(C)c2cnc(Nc3ccc(C(=O)N[C@H]4CC[C@H](N5CCN(CC6CC6)CC5)CC4)cc3OC)nc2N1C(C)C [volasertib]
Procedure, shortened: as §1

[3] = compound: CCn1c(C(=O)N(C2CC2)C2CC2)cc2c3c(ncn3C)c(Nc3cc(C)n(C)n3)nc21
Procedure, shortened: as §1

[4] = compound: CCn1cc(-c2ccnc3[nH]c(-c4cccc(CN(C)C)c4)cc23)c(-c2ccc(NC(=O)N(C)C)cc2)n1
Procedure, shortened: as §1

[5] = compound: CN1CCC(CNc2ccc3ncc(-c4cccc(OC(F)(F)F)c4)n3n2)CC1
Procedure, shortened: as §1

saracatinib = compound: CN1CCN(CCOc2cc(OC3CCOCC3)c3c(Nc4c(Cl)ccc5c4OCO5)ncnc3c2)CC1 [saracatinib]
Procedure, shortened: as §1

sotrastaurin = compound: CN1CCN(c2nc(C3=C(c4c[nH]c5ccccc45)C(=O)NC3=O)c3ccccc3n2)CC1 [sotrastaurin]
Procedure, shortened: as §1

Measured: log2 fold change

KIF4A (UniProt O95239)
inactive: vemurafenib 0.005 | [1] 0.035 | barasertib -0.02 | [2] -0.021 | volasertib -0.055 | [3] 0.003 | [4] 0.013 | [5] -0.07 | saracatinib 0.007 | sotrastaurin -0.003

LIG4 (UniProt P49917)
inactive: vemurafenib 0.041 | [1] -0.034 | barasertib -0.04 | [2] -0.087 | volasertib -0.182 | [3] -0.027 | [4] -0.105 | [5] 0.018 | saracatinib 0.027 | sotrastaurin 0.048

LRRC40 (UniProt Q9H9A6)
inactive: vemurafenib 0.004 | [1] 0.015 | barasertib 0.034 | [2] -0.024 | volasertib -0.011 | [3] 0.018 | [4] 0.052 | [5] -0.052 | saracatinib 0 | sotrastaurin 0.021

MAP2K2 (UniProt P36507)
inactive: vemurafenib 0.224 | [1] 0.184 | barasertib 0.026 | [2] -0.076 | volasertib -0.089 | [3] 0.008 | [4] 0.252 | [5] -0.047 | saracatinib 0.093 | sotrastaurin -0.002

LRCH3 (UniProt Q96II8)
inactive: vemurafenib -0.009 | [1] -0.01 | barasertib 0.03 | [2] -0.051 | volasertib -0.058 | [3] -0.022 | [4] 0.022 | [5] -0.031 | saracatinib 0.004 | sotrastaurin -0.047

LUC7L (UniProt Q9NQ29)
inactive: vemurafenib 0.019 | [1] -0.014 | barasertib 0.024 | [2] -0.072 | volasertib 0.028 | [3] -0.004 | [4] 0.172 | [5] -0.008 | saracatinib -0.013 | sotrastaurin -0.068

LSM8 (UniProt O95777)
inactive: vemurafenib -0.054 | [1] 0.018 | barasertib 0.355 | [2] -0.019 | volasertib 0.027 | [3] 0 | [4] -0.058 | [5] 0.052 | saracatinib -0.005 | sotrastaurin -0.017

MAPK14 (UniProt Q16539)
inactive: vemurafenib 0.175 | [1] 0.081 | barasertib 0.021 | [2] -0.192 | volasertib -0.056 | [3] -0.052 | [4] -0.035 | [5] 0.093 | saracatinib 0.226 | sotrastaurin -0.058

LZTR1 (UniProt Q8N653)
inactive: vemurafenib 0.026 | [1] -0.118 | barasertib 0.081 | [2] 0.002 | volasertib -0.125 | [3] -0.012 | [4] 0 | [5] -0.047 | saracatinib -0.031 | sotrastaurin 0.065

MORC3 (UniProt Q14149)
inactive: vemurafenib 0.025 | [1] 0.01 | barasertib 0.019 | [2] -0.03 | volasertib -0.077 | [3] 0.007 | [4] -0.007 | [5] -0.055 | saracatinib 0.004 | sotrastaurin 0.006

MED16 (UniProt Q9Y2X0)
inactive: vemurafenib -0.059 | [1] 0.008 | barasertib -0.113 | [2] -0.04 | volasertib -0.036 | [3] 0.056 | [4] 0.177 | [5] -0.189 | saracatinib -0.014 | sotrastaurin -0.018

MAD2L2 (UniProt Q9UI95)
inactive: vemurafenib -0.028 | [1] 0.246 | barasertib 0.013 | [2] -0.065 | volasertib 0.044 | [3] 0.089 | [4] -0.036 | [5] -0.051 | saracatinib 0.079 | sotrastaurin -0.006

MLXIP (UniProt Q9HAP2)
inactive: vemurafenib 0.004 | [1] 0.013 | barasertib 0.019 | [2] -0.032 | volasertib -0.041 | [3] 0.028 | [4] -0.045 | [5] 0.093 | saracatinib 0 | sotrastaurin 0.008

MAPK6 (UniProt Q16659)
active: [4] 0.221
inactive: vemurafenib 0.006 | [1] 0.001 | barasertib 0.047 | [2] 0.034 | volasertib -0.001 | [3] -0.029 | [5] -0.02 | saracatinib -0.014 | sotrastaurin 0.014

LYRM4 (UniProt Q9HD34)
inactive: vemurafenib 0.026 | [1] 0.015 | barasertib -0.04 | [2] -0.051 | volasertib 0.021 | [3] 0.03 | [5] -0.035 | saracatinib 0.007 | sotrastaurin -0.05
active: [4] 0.715

KIF21A isoform 5 (UniProt Q7Z4S6)
inactive: vemurafenib 0.03 | [1] 0.041 | barasertib 0.005 | [2] -0.038 | volasertib -0.026 | [3] -0.025 | [4] 0.165 | [5] -0.101 | saracatinib 0.037 | sotrastaurin 0.017

MFF isoform 2 (UniProt Q9GZY8)
Sequence of UniProt Q9GZY8 (Q9GZY8 whole entry, looked up): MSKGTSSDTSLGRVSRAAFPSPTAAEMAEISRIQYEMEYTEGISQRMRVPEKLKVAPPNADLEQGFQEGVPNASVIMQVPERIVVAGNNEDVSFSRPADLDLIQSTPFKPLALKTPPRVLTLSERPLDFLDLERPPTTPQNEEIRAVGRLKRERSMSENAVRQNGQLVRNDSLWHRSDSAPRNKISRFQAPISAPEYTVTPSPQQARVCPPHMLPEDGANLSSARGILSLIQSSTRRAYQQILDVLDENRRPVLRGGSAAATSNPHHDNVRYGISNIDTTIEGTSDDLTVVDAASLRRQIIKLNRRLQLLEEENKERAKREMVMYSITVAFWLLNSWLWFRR
inactive: vemurafenib 0.019 | [1] 0.027 | barasertib 0.027 | [2] 0.032 | volasertib -0.014 | [3] 0.035 | [5] 0.036 | saracatinib 0.011 | sotrastaurin -0.044
active: [4] -0.234

LPIN1 isoform 7 (UniProt Q14693)
Sequence of UniProt Q14693 (Q14693 whole entry, looked up): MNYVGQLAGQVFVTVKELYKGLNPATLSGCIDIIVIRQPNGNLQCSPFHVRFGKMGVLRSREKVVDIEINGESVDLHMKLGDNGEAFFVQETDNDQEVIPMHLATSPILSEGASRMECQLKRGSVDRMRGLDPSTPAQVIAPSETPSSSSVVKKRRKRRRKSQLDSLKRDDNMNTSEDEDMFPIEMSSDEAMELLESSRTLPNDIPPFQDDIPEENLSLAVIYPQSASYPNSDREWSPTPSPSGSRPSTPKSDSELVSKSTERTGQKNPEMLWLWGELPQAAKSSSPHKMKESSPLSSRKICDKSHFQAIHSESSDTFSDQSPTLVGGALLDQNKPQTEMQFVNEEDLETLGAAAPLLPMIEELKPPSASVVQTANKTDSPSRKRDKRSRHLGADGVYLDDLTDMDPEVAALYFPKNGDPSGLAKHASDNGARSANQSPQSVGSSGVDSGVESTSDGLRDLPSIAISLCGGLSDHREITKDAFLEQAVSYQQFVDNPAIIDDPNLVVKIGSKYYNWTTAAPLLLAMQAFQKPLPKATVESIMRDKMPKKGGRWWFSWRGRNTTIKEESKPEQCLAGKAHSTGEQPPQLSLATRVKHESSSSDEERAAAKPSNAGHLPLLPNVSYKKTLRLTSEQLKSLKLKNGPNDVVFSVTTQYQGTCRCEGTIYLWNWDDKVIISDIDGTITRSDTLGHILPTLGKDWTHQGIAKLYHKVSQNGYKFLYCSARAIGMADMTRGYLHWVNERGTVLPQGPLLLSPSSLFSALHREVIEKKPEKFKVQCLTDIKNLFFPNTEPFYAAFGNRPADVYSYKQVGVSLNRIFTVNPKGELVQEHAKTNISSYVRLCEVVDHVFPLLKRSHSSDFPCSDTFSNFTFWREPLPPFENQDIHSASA
inactive: vemurafenib -0.057 | [1] 0.065 | barasertib 0.1 | [2] -0.057 | volasertib -0.002 | [3] -0.003 | [4] -0.052 | [5] -0.05 | saracatinib 0.024 | sotrastaurin 0.028

L3HYPDH (UniProt Q96EM0)
inactive: vemurafenib 0.04 | [1] 0.033 | barasertib 0.015 | [2] 0.002 | volasertib -0.017 | [3] 0.011 | [4] 0.01 | [5] 0.012 | saracatinib -0.027 | sotrastaurin -0.008

LUZP1 (UniProt Q86V48)
inactive: vemurafenib 0.037 | [1] 0.003 | barasertib 0.013 | [2] 0.086 | volasertib -0.015 | [3] 0.012 | [4] 0.108 | [5] 0.014 | saracatinib -0.024 | sotrastaurin -0.01

MRPL28 (UniProt Q13084)
active: [4] 0.411
inactive: vemurafenib 0.005 | [1] 0.009 | barasertib 0.053 | [2] -0.06 | volasertib 0.019 | [3] 0.024 | [5] -0.356 | saracatinib -0.016 | sotrastaurin 0.055

MGAT5 (UniProt Q09328)
inactive: vemurafenib -0.254 | [1] -0.07 | barasertib 0.062 | [2] -0.08 | volasertib -0.065 | [3] 0.021 | [4] 0.094 | [5] -0.138 | saracatinib -0.036 | sotrastaurin 0.002

LAS1L (UniProt Q9Y4W2)
inactive: vemurafenib -0.027 | [1] 0.007 | barasertib -0.003 | [2] -0.051 | volasertib -0.069 | [3] 0.009 | [4] -0.055 | [5] 0.099 | saracatinib -0.031 | sotrastaurin 0.049

MED12 isoform 2 (UniProt Q93074)
Sequence of UniProt Q93074 (Q93074 whole entry, looked up): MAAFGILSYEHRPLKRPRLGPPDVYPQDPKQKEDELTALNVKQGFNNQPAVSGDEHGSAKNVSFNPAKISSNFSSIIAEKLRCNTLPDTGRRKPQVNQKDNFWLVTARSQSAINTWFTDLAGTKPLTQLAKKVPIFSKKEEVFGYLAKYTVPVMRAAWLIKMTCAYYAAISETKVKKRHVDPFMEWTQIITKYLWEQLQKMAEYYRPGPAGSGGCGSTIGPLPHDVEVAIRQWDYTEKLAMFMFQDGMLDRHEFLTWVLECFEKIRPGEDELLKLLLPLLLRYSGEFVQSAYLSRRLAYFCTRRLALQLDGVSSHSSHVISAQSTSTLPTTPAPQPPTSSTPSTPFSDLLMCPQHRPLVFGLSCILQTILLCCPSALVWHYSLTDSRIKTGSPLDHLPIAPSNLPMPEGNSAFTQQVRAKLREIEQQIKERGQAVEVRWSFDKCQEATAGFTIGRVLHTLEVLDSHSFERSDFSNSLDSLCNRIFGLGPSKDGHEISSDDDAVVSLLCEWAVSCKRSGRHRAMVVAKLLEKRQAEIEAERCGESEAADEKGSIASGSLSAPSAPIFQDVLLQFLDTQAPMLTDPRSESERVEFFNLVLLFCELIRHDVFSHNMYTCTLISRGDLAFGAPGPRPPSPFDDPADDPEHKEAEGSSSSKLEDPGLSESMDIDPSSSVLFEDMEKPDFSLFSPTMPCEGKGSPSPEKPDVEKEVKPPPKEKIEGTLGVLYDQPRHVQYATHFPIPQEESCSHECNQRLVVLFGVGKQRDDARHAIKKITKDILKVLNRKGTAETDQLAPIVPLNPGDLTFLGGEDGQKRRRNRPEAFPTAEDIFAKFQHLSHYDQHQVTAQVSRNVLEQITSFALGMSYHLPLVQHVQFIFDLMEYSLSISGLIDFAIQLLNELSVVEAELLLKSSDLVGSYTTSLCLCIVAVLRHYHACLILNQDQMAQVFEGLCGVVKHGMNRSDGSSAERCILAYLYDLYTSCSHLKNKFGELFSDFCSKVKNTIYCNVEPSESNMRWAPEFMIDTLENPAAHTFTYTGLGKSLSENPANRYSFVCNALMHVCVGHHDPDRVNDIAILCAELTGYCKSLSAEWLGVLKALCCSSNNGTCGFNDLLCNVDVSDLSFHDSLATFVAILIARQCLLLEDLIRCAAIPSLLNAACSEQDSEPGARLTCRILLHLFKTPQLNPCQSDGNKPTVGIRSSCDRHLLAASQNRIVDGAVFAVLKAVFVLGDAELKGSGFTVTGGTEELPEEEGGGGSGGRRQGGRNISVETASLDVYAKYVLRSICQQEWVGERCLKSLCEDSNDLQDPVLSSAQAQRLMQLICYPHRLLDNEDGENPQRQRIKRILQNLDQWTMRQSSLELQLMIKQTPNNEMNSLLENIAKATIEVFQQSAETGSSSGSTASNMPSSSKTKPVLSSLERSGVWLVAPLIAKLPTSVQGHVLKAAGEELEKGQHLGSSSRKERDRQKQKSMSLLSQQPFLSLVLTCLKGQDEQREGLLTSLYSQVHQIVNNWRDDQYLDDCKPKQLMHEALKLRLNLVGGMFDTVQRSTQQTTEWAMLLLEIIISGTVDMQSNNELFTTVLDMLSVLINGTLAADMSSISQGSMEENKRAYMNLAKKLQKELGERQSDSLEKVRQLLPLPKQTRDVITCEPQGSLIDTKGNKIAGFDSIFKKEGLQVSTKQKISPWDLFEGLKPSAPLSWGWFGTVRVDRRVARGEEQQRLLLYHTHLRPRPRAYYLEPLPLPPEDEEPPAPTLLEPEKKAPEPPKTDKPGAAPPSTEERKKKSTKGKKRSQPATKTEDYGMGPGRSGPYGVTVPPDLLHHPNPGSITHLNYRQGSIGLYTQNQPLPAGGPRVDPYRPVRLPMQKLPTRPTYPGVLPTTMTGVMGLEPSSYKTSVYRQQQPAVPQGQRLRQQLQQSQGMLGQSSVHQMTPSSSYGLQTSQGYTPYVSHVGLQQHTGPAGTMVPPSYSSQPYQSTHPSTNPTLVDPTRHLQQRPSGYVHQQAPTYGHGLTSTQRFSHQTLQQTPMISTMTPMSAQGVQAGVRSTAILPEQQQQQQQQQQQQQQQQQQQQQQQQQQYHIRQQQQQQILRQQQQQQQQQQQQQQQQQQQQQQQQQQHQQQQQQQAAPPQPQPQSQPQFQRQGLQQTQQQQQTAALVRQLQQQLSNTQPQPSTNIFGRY
inactive: vemurafenib -0.075 | [1] 0.005 | barasertib 0.057 | [2] -0.012 | volasertib -0.065 | [3] 0.037 | [4] 0.002 | [5] -0.066 | saracatinib 0.026 | sotrastaurin 0.022

MED10 (UniProt Q9BTT4)
inactive: vemurafenib 0.037 | [1] 0 | barasertib 0.08 | [2] 0.133 | volasertib 0.066 | [3] -0.009 | [4] 0.107 | [5] -0.059 | saracatinib 0.077 | sotrastaurin -0.015

MON2 isoform 5 (UniProt Q7Z3U7)
Sequence of UniProt Q7Z3U7 (Q7Z3U7 whole entry, looked up): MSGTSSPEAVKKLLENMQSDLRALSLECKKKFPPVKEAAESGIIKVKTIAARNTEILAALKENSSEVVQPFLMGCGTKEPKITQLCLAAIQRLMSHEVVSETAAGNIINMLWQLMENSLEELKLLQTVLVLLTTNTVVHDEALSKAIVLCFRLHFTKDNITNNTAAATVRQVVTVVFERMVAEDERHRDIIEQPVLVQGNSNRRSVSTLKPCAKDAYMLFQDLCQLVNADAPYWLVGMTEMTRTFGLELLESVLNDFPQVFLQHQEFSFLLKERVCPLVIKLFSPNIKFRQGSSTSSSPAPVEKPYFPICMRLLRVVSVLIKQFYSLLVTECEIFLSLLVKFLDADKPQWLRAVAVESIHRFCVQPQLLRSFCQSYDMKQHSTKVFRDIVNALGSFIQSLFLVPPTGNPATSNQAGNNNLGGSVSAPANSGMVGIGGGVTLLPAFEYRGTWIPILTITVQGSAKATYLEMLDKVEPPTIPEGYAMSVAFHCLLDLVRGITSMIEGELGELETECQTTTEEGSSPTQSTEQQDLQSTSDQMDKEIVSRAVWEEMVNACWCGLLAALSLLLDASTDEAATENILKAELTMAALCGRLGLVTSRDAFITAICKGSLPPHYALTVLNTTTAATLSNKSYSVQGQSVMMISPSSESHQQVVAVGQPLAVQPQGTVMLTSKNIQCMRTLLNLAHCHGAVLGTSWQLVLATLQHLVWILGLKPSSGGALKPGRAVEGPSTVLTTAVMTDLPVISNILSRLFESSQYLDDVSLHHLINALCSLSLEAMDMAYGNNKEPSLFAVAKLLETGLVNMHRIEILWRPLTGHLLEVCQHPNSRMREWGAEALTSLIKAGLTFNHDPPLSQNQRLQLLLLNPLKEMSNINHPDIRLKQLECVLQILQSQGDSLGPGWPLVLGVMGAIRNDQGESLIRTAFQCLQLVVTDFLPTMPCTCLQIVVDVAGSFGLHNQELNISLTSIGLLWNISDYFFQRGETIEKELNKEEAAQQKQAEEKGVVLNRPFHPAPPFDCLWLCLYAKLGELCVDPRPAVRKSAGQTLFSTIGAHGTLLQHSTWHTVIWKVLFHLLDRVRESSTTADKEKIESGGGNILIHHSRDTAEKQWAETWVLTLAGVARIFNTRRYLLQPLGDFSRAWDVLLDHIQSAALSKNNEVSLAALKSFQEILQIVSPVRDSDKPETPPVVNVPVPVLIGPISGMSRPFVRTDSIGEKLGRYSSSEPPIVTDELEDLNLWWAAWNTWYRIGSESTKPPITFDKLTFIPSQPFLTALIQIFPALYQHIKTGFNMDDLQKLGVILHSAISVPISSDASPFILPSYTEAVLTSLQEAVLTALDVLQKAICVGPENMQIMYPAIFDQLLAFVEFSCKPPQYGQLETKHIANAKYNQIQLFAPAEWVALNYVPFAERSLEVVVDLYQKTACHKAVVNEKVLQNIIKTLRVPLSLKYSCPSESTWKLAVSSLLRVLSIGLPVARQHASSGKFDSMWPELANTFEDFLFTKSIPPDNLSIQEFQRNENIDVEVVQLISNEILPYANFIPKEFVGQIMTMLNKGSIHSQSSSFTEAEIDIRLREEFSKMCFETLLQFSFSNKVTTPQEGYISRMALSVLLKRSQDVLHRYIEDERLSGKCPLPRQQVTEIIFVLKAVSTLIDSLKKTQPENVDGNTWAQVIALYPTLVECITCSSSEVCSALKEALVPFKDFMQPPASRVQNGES
inactive: vemurafenib -0.015 | [1] 0.025 | barasertib 0.008 | [2] -0.029 | volasertib -0.04 | [3] 0.019 | [4] -0.07 | [5] 0.062 | saracatinib -0.006 | sotrastaurin -0.003

KLHL36 (UniProt Q8N4N3)
inactive: vemurafenib 0.024 | [1] 0.106 | barasertib -0.088 | [2] 0.077 | volasertib -0.127 | [3] 0.1 | [4] -0.006 | [5] -0.048 | saracatinib -0.031 | sotrastaurin 0.099

LIMK2 isoform 3 (UniProt P53671)
inactive: vemurafenib 0.031 | [1] 0.046 | barasertib -0.062 | [2] -0.173 | volasertib -0.002 | [3] -0.046 | [5] 0.023 | saracatinib -0.017 | sotrastaurin -0.05
active: [4] 0.963

MCMBP (UniProt Q9BTE3)
inactive: vemurafenib -0.029 | [1] 0.019 | barasertib -0.007 | [2] 0.006 | volasertib -0.026 | [3] 0.043 | [4] 0.035 | [5] -0.032 | saracatinib 0.02 | sotrastaurin 0.015

KNOP1 (UniProt Q1ED39)
inactive: vemurafenib -0.285 | [1] 0.026 | barasertib -0.014 | [2] 0.315 | volasertib 0.056 | [3] -0.161 | [4] 0.016 | [5] 0.012 | saracatinib -0.029 | sotrastaurin -0.063
